Screening data as filed in PubChem BioAssay.
D1 potentiator – enhances dopamine response at the human D1 receptor. HEK293 TREx D1 cells, calcium flux, dopamine EC20 potentiation. potentiation, % at 10 µM. 360,000 tested, 0.036% active. AID 504651; in the data active means potentiation above about 30%; further: 0% is about no effect
Target sequence (P21728 whole entry, looked up): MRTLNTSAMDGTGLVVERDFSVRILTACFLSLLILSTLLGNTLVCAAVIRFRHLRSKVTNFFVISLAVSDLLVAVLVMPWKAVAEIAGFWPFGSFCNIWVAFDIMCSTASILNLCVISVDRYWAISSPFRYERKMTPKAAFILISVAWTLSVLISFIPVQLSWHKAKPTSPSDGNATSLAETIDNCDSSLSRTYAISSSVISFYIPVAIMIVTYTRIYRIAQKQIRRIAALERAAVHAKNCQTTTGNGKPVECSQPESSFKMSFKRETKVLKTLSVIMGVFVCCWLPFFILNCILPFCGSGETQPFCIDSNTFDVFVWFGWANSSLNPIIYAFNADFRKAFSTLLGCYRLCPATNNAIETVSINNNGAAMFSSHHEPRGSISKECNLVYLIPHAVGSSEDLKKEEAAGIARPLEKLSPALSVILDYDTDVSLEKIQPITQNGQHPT
Glioma ERSR ind – induces the endoplasmic reticulum stress response in human glioma cells | U87-MG GRP78 promoter luciferase reporter, 16 h | AID 602332 | 420,000 tested, 0.02% active | Potency, µM, without a hit: at the highest dose activation, usual class: activators; active means well fitted activation curve with a large enough effect; inconclusive means small, poorly fitted or top-dose-only effect; inactive means no such curve, though single readings can be large or run the other way; further: potency means the concentration at half of the fitted maximal effect; series mostly up to about 76 µM; % of control where 0% means no effect; nearly all actives have a fitted effect of over 35% in size
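ERSR induction read as luciferase luminescence (Bright-Glo, 10 min at room temperature) in stably transfected human U87-MG glioma cells exposed to compounds for 16 h, using GRP78 as sensor.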
D1 antag – blocks dopamine activation of the human D1 receptor. P21728. HEK293 TREx D1 cells, calcium flux, dopamine EC80; active compounds read low. activity change, negative = inhibition, % at 10 µM. AID 504652. 360,000 tested, 3.2% active; in the data active means activity change below about -30%; further: on the % scale 0 is the no-effect control and ±100 the full control effect
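Tetracycline-induced HEK293 Trex D1 cells, force-coupled to calcium, dye-loaded; compounds added and read 180 s, then EC80 dopamine added and calcium flux tracked kinetically another 180 s.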
TRHR PAM – TRH receptor (human) allosteric enhancement; P34981; TRHR cells, fluo-8 calcium fluorescence, EC20 TRH enhancement; enhancement, % at 2 µM; 360,000 tested, 0.66% active; AID 493056; in the data active means enhancement above about 30%; further: 0% is about no effect
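TRHR-expressing cells loaded with fluo-8 calcium dye were read kinetically (ex 480/em 530) during compound addition, then stimulated with an EC20 of TRH (10 nM final). Enhancement of the Gq-mediated intracellular calcium response was scored.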
D1 ag – human D1 receptor agonism. activation, % at 2 µM. AID 504660. 360,000 tested, 1% active. HEK293 T-REx D1 cells, calcium flux, agonist mode. P21728; further: 0% is about no effect
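Agonism was scored from calcium flux recorded over 180 s (1 read/s) after pintool compound addition, following a 10-cycle baseline. Cells were inducible force-coupled HEK293 TREx D1, plated overnight at 30 C and loaded with no-wash calcium dye.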
TRHR agonist – activates the human TRH receptor; 360,000 tested, 0.18% active; AID 493084; TRHR cells, calcium flux fluo-8, FDSS agonist mode; activation, % at 2 µM; P34981; further: 0% is about no effect
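Steps: seed TRHR cells overnight; add fluo-8 no-wash Ca dye, RT 30 min–1.5 h; record 10 s baseline; pin-transfer compounds; monitor fluorescence 1 cycle/s for the agonist window. Calcium increases flag candidate agonists.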
Starred values were filed as active, the others as inactive. Rows were chosen to be rich in hits. Some 4% of all compounds tested hit in one or more screens of this group. Unless noted, no stated cut-off is given here; in the data, active means activation above about 30%; inactive means the rest.

How did COc1ccc(CC(=O)NCC(c2cccs2)S(=O)(=O)c2ccc(F)c(C)c2)cc1 (configuration not stated) do in these assays?
D1 potentiator: 1; Glioma ERSR ind: 1%; D1 antag: 0; TRHR PAM: -1; D1 ag: 1; TRHR agonist: -1

What do the screens show for `CC1=CC(=C(C#N)c2nc3ccccc3s2)C=C(C)N1Cc1ccco1`?
D1 potentiator: -10; Glioma ERSR ind: 4%; D1 antag: -9; TRHR PAM: -11; D1 ag: 44*; TRHR agonist: 15

Results for COCCC(=O)N1CCC(Oc2ccc(C(=O)N3CCC[C@H]3CO)cc2)CC1 ?
D1 potentiator: -2; Glioma ERSR ind: -2%; D1 antag: 2; TRHR PAM: 0; D1 ag: 10; TRHR agonist: 1

Results for CC1CCCCC1NC(=O)/C(C#N)=C/c1ccc(F)c(F)c1 (configuration not stated) ?
D1 potentiator: -4; Glioma ERSR ind: -6%; D1 antag: -45*; TRHR PAM: 6; D1 ag: 0; TRHR agonist: 1

What do the screens show for `CO[C@@H]1COC(=O)C/C=C\[C@@H](C)COC(=O)[C@H](COCc2ccccc2)NC(=O)C/C=C\[C@H]1C`?
Glioma ERSR ind: -2%

Results for COc1ccc(C(=O)n2cnc3ccccc32)cc1 ?
D1 potentiator: -3; Glioma ERSR ind: 1%; D1 antag: 24; TRHR PAM: -2; D1 ag: 4; TRHR agonist: 0

What do the screens show for `CCOC(=O)C(C)Sc1ccc2nnc(-c3ccc(OCC)cc3)n2n1` (configuration not stated)?
Glioma ERSR ind: -3%

Results for CN(CC(=O)NC(=O)NCc1ccccc1)CC(=O)Nc1ccc(Cl)c(C(F)(F)F)c1 ?
D1 potentiator: 3; Glioma ERSR ind: -2%; D1 antag: -26; TRHR PAM: 7; D1 ag: 10; TRHR agonist: 0

How did CCN1CCc2c(sc(NC(=O)c3ccc(S(=O)(=O)N4CCOCC4)cc3)c2C(N)=O)C1 do in these assays?
D1 potentiator: 2; Glioma ERSR ind: -6%; D1 antag: -8; TRHR PAM: 5; D1 ag: 2; TRHR agonist: 0

What do the screens show for `CC(C)Oc1cccc(C(=O)NC(=S)NCc2cccnc2)c1`?
D1 potentiator: -3; Glioma ERSR ind: 2%; D1 antag: -6; TRHR PAM: 40*; D1 ag: 0; TRHR agonist: -2

What do the screens show for `CCCc1c(C)nc(N2CCN(c3ccccc3OC)CC2)[nH]c1=O`?
D1 potentiator: 5; Glioma ERSR ind: 0%; D1 antag: -4; TRHR PAM: 6; D1 ag: 6; TRHR agonist: 0

What do the screens show for `Cc1cc(C)nc(NS(=O)(=O)c2ccc(NC(=O)C3COc4ccccc4O3)cc2)n1` (configuration not stated)?
D1 potentiator: -2; Glioma ERSR ind: -2%; D1 antag: -60*; TRHR PAM: 2; D1 ag: 5; TRHR agonist: -1

Results for CCOc1cc(CNCCSc2nnnn2-c2ccccc2)ccc1OC ?
D1 potentiator: -1; Glioma ERSR ind: 0%; D1 antag: -11; TRHR PAM: -2; D1 ag: 30*; TRHR agonist: 1

Results for O=C(COC(=O)Cc1c[nH]c2ccccc12)Nc1ccccc1 ?
D1 potentiator: -6; Glioma ERSR ind: -1%; D1 antag: -34*; TRHR PAM: 4; D1 ag: 5; TRHR agonist: 0

How did Cc1ccc(NC(=O)Cc2sc(C)nc2-c2ccc(C)cc2)cc1 do in these assays?
D1 potentiator: -11; Glioma ERSR ind: -2%; D1 antag: -35*; TRHR PAM: 5; D1 ag: 1; TRHR agonist: -1

Results for O=C(NCCCN1CCCCC1)c1ccc2c(=O)n(CCc3ccccc3)c(=O)[nH]c2c1 ?
D1 potentiator: -8; Glioma ERSR ind: 1%; D1 antag: -46*; TRHR PAM: 1; D1 ag: 1; TRHR agonist: 1

How did CSCCC(NC(=O)[C@H](Cc1c[nH]c2ccccc12)NC(=O)CNC(=O)[C@H](CCSC)NC(=O)[C@H](Cc1ccc(OS(=O)(=O)O)cc1)NC(=O)[C@@H](N)CC(=O)O)C(=O)N[C@@H](CC(=O)O)C(=O)N[C@@H](Cc1ccccc1)C(N)=O (some centres not stated) do in these assays?
Glioma ERSR ind: -2%

How did Cc1ccc(NC(=O)COC(=O)Cn2cnc3ccccc32)cc1S(=O)(=O)N(C)C do in these assays?
D1 potentiator: -3; Glioma ERSR ind: -4%; D1 antag: -85*; TRHR PAM: 17; D1 ag: -1; TRHR agonist: 0

How did COc1ccc(N2C(=O)NC(NS(=O)(=O)c3ccccc3)(C(F)(F)F)C2=O)cc1 (configuration not stated) do in these assays?
D1 potentiator: -1; Glioma ERSR ind: -3%; D1 antag: 21; TRHR PAM: -2; D1 ag: 3; TRHR agonist: 0

Results for Cc1nc2ccc(NC(=O)COc3ccccc3)cc2s1 ?
D1 potentiator: 3; Glioma ERSR ind: inconclusive; D1 antag: -9; TRHR PAM: 3; D1 ag: 1; TRHR agonist: -1

Results for CC(c1ccccc1)N1C(=O)c2ccccc2C1(O)Cc1ccccc1 (configuration not stated) ?
D1 potentiator: -1; Glioma ERSR ind: -1%; D1 antag: -74*; TRHR PAM: -2; D1 ag: 2; TRHR agonist: -1

What do the screens show for `CCOc1ccc(NC(=O)CN(C)C(=O)C2CC(=O)N(Cc3ccco3)C2)cc1OCC` (configuration not stated)?
D1 potentiator: 0; Glioma ERSR ind: -3%; D1 antag: -6; TRHR PAM: -1; D1 ag: 2; TRHR agonist: 0

What do the screens show for `COc1ccccc1Oc1ccc2c(c1)C(=O)N(c1cccc(O)c1)C2=O`?
D1 potentiator: -7; Glioma ERSR ind: 7%; D1 antag: -22; TRHR PAM: -12; D1 ag: 4; TRHR agonist: 0

How did O=C(Nc1ccncc1)Nc1ccc(F)c(Cl)c1 do in these assays?
D1 potentiator: -6; Glioma ERSR ind: 2%; D1 antag: -13; TRHR PAM: 36*; D1 ag: 23; TRHR agonist: 2

How did COc1ccc(NC(C)C(=O)N/N=C/c2ccccc2OCc2cccc(Br)c2)cc1 (configuration not stated) do in these assays?
D1 potentiator: -1; Glioma ERSR ind: 0%; D1 antag: -10; TRHR PAM: 34*; D1 ag: 4; TRHR agonist: 0

What do the screens show for `CCOC(=O)c1c(C)[nH]c(C)c1S(=O)(=O)NCC(=O)Nc1cccc(C(F)(F)F)c1`?
D1 potentiator: 1; Glioma ERSR ind: 1%; D1 antag: -40*; TRHR PAM: 0; D1 ag: 5; TRHR agonist: 0

Results for Nc1cccc(N2C(=O)c3cccc4c(N)ccc(c34)C2=O)c1 ?
D1 potentiator: -4; Glioma ERSR ind: -4%; D1 antag: -9; TRHR PAM: 13; D1 ag: 156*; TRHR agonist: 127*

What do the screens show for `O=[S+]([O-])(c1c(F)cccc1F)N1CCN([S+](=O)([O-])c2csc3ccccc23)CC1`?
D1 potentiator: -4; D1 antag: -21; TRHR PAM: -2; D1 ag: 6; TRHR agonist: 1

What do the screens show for `COC1=C/C(=C/c2c(N)n3nc(-c4ccc(C)cc4)sc3nc2=O)C=CC1=O`?
D1 potentiator: -3; Glioma ERSR ind: 2%; D1 antag: 14; TRHR PAM: 0; D1 ag: 7; TRHR agonist: 5

Results for COc1ccc(CCNC(=O)C23CN(Cc4ccccc4)CC2C(c2cccc([N+](=O)[O-])c2)=NO3)cc1 (configuration not stated) ?
D1 potentiator: 0; Glioma ERSR ind: -2%; D1 antag: 21; TRHR PAM: 0; D1 ag: 3; TRHR agonist: 0
